High-throughput results from PubChem.
D1 ag – human D1 receptor agonism; hit rate 1% among 360,000; P21728; AID 504660; activation, % at 2 µM; HEK293 T-REx D1 cells, calcium flux, agonist mode; further: 0% is about no effect
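Agonism was scored from calcium flux recorded over 180 s (1 read/s) after pintool compound addition, following a 10-cycle baseline. Cells were inducible force-coupled HEK293 TREx D1, plated overnight at 30 C and loaded with no-wash calcium dye.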
TRHR agonist – TRH receptor (human) agonism | AID 493084 | TRHR cells, calcium flux fluo-8, FDSS agonist mode | activation, % at 2 µM | P34981 | hit rate 0.18% among 360,000; further: 0% is about no effect
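TRHR-expressing cells, plated overnight in medium with 10% serum, were loaded with fluo-8 calcium dye at room temperature. After a 10 s baseline, library compound was pin-added and calcium release was recorded kinetically (ex 480/em 530) as agonist response.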
TRHR enhancer – allosterically enhances the human TRH receptor. hit rate 0.66% among 360,000. P34981. AID 493056. TRHR cells, fluo-8 calcium fluorescence, EC20 TRH enhancement. enhancement, % at 2 µM; in the data active means enhancement above about 30%; further: 0% is about no effect
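TRHR-expressing cells loaded with fluo-8 calcium dye were read kinetically (ex 480/em 530) during compound addition, then stimulated with an EC20 of TRH (10 nM final). Enhancement of the Gq-mediated intracellular calcium response was scored.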
D1 potentiator – enhances dopamine response at the human D1 receptor | P21728 | potentiation, % at 10 µM | AID 504651 | HEK293 TREx D1 cells, calcium flux, dopamine EC20 potentiation | hit rate 0.036% among 360,000; in the data active means potentiation above about 30%; further: 0% is about no effect
USP1 inh – blocks the human USP1/UAF1 deubiquitinase complex; O94782; recombinant USP1/UAF1, Ub-Rhodamine cleavage fluorescence; Potency, µM (doses to about 57.1 µM), for inactives: at the highest dose activity change, negative = inhibition, usual class: inhibitors; hit rate 0.23% among 390,000; AID 743255; active means well fitted inhibition curve with a large enough effect; inconclusive means small, poorly fitted or top-dose-only effect; inactive means no such curve, though single readings can be large or run the other way; further: potency means the concentration at half of the fitted maximal effect; on the % scale 0 is the no-effect control and ±100 the full control effect; nearly all actives have a fitted effect of over 60% in size
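USP1/UAF1 complex (1 nM) preincubated 15 min at room temperature with compound, then Ub-Rho substrate (150 nM final) added. Kinetic fluorescence at 480/540 nm over 6 reads at 60 s intervals; 50 mM HEPES pH 7.8, 0.5 mM EDTA, 0.1 mg/ml BSA, 1 mM TCEP, 0.01% Tween-20.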
D1 antagonist – blocks dopamine activation of the human D1 receptor | activity change, negative = inhibition, % at 10 µM | P21728 | HEK293 TREx D1 cells, calcium flux, dopamine EC80; active compounds read low | hit rate 3.2% among 360,000; in the data active means activity change below about -30%; further: on the % scale 0 is the no-effect control and ±100 the full control effect
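Allosteric or orthosteric antagonism assessed as attenuation of the calcium response to EC80 dopamine, added 180 s after compound, in induced HEK293 Trex D1 cells loaded with no-wash calcium dye.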
Starred values were filed as active, the others as inactive; ? = inconclusive; / = not tested or not shown; ! = a repeat was not active. This is a sample that favours compounds with a hit; in the whole collection about 4.4% have one here. Unless noted, no stated cut-off is given here; in the data, active means activation above about 30%; inactive means the rest.

SMILES	D1 ag	TRHR agonist	TRHR enhancer	D1 potentiator	USP1 inh	D1 antagonist
Cc1ccc(CNC(=O)CCS(=O)(=O)c2cc3c(cc2C)NC(=O)CO3)cc1	2	0	-1	-10	-8%	-32*!
COc1cccc2c1C(=O)C=C(C)C2=O	3	0	4	-2	?	-2
CCN(CC)CCCNC(=S)N1CCn2c(nc3ccccc32)C1	2	0	-2	-1	-4%	-8
COc1ccc(CN2CCN(S(=O)(=O)c3ccc(C)cc3)CC2)cc1OC	/	/	/	/	-4%	/
CCOc1cccc(C2c3c(oc4ccc(F)cc4c3=O)C(=O)N2CCc2ccc(OC)cc2)c1 (configuration not stated)	0	-1	8	-7	-18%	-30*
Oc1cccc(NC(=S)N=Nc2c(O)[nH]c3ccccc23)c1	7	-3	18	-19	-19%	-31*
CCOCCCNC(=O)CCc1nnc2ccc(N3CCN(c4cccc(OC)c4)CC3)nn12	1	0	2	-3	-21%	-3
COC(=O)c1c(NC(=O)C2CC=CCC2C(=O)O)sc2c1CCCCC2 (configuration not stated)	5	0	31*	-1	-3%	-10
O=S(=O)(c1ccc2c(c1)OCCO2)N1CCN(S(=O)(=O)c2ccc(Cl)cc2F)CC1	7	0	0	-5	/	2
Cc1cccc(-c2nc3c(cnn3-c3ccccc3)c(=O)n2-c2ccc(Cl)cc2)c1	6	1	-5	-3	0%	-36*
N#CC1=C(N)SC(N)=C(C#N)C1CCC1CCCCC1	43*	5	-3	-8	/	-27
COc1ccc(-c2ccc3c(N)c(C(=O)Nc4ccc(C)cc4C)sc3n2)cc1OC	2	1	0	-8	-6%	-10
CCc1cc(=O)oc2c(C)c3c(cc12)CN(CCc1ccccc1)CO3	5	4	4	-3	-14%	-29
COc1ccc2oc(-c3cccc(NC(=O)c4sc5c([N+](=O)[O-])cccc5c4Cl)c3)nc2c1	0	-2	-3	-1	-10%	-5
CCc1ccc(CNC(=O)c2ccc3nc(SCc4ccc(F)cc4)n(C)c3c2)cc1	40*	0	7	0	-18%	3
CC(Oc1ccc(Br)cc1Cl)C(=O)Nc1ccncc1 (configuration not stated)	15	0	-26	-6	-8%	-35*
O=C(NCc1ccccc1)NC1COc2ccccc2C1 (configuration not stated)	0	0	1	-3	?	2
O=C(CCCn1c2ccccc2c(=O)c2ccccc21)Nc1cccc(Cl)c1	4	-1	4	-1	?	-16
CCCCCn1ccc(=N)cc1	5	0	36*	0	3%	-2
CN1CCC(N(C)S(=O)(=O)c2ccc(Cl)cc2)CC1	0	0	35*	-1	-14%	21
COc1cccc(NC(=O)Cn2cc(S(=O)(=O)Cc3ccccc3F)c3ccccc32)c1	7	1	3	-1	-15%	-1
Cc1noc(/C=C/N(C)C)c1S(=O)(=O)N1CCN(c2ccccc2)CC1	1	0	-1	-5	-20%	-37*
O=C(NCCc1ccccn1)c1cccc(S(=O)(=O)N2CCc3ccccc32)c1	9	-1	2	-3	-11%	-36*
CC(Oc1ccc(Br)cc1)C(=O)Nc1ccc(S(=O)(=O)N(C)C2CCN(C)CC2)cc1 (configuration not stated)	126*	13	-14	13	-11%	-52*
CCCCCCc1cc2cc(-c3nnc(-c4cc(OC)c(OC)c(OC)c4)o3)c(=O)oc2cc1O	0	-1	-3	6	66%	4
SMILES	D1 ag	TRHR agonist	TRHR enhancer	D1 potentiator	USP1 inh	D1 antagonist
CCOc1ccc(C(=O)NCCC(=O)N2CCC3(CC2)NCCc2[nH]cnc23)cc1OCC	1	0	1	5	-17%	-63*
COc1cccc(N=Cc2c[nH][nH]c2=O)c1	1	0	-2	-4	-19%	-31*
O=C(CNS(=O)(=O)c1ccc2ccccc2c1)OCc1csc(-c2ccccc2)n1	9	1	2	-7	-22%	-11
Cc1ccc(NC(=O)C(c2ccccc2)C2CCCC2)cc1 (configuration not stated)	7	2	-6	-10	-18%	-34*
Cc1ccc(NC(=O)c2oc3ccc(S(=O)(=O)N4CCC5(CC4)OCCO5)cc3c2C)cc1C	-2	1	6	-3	?	-32*!
COc1ccccc1-c1nnc2n(CCc3ccccc3)c(=O)c3ccccc3n12	0	0	-2	1	3%	2
Cc1cc(/C=N/NC(N)=S)c(C)n1-c1cccc(Cl)c1	13	-1	-4	-3	-18%	-2
CCCCN(Cc1cc2cc(C)ccc2[nH]c1=O)C(=O)c1ccccn1	1	0	30*	-11	-12%	3
CCOc1ccc(NC(=O)/C(C#N)=C/c2ccc(N3CCCC3)c(C)c2)cc1	377*	32*	9	4	-25%	-5
CCOC(=O)CCC(=O)Nc1nnc2n1CCS2	1	0	-5	1	-17%	1
N/C(=N\S(=O)(=O)c1cc(C(F)(F)F)cc(C(F)(F)F)c1)c1ccc(Cl)cc1	1	1	4	-7	-13%	-77*
CCC1=NN(C(=O)c2ccc(Cl)cc2)C(O)(c2ccccc2)C1 (configuration not stated)	8	0	-11	-2	-8%	-4
CC1CCN(CCn2c(=S)[nH]c3ccccc3c2=O)CC1	0	2	1	-5	-20%	-1
COc1ccc(CCN2CCC(Nc3nc4ccccc4n3Cc3ccc(F)cc3)CC2)cc1	112*	2	2	7	-28%	-21
O=S(=O)(NCc1nc2cccnc2n1Cc1ccccc1Cl)c1ccc2c(c1)CCCC2	5	0	2	1	-24%	-5
CCOc1ccc(N(CC(=O)NC2CCCC2)C(=O)CCC(=O)Nc2ccccn2)cc1	0	0	2	2	-8%	20
CCC(C(=O)Nc1ccc(C)c(Cl)c1)n1c(=O)c(-c2ccccc2NC(C)=O)nc2ccccc21 (configuration not stated)	-1	-1	-2	-1	10%	-4
COc1ccc(OC)c(-c2cc(C(=O)NC(C)c3ccccc3)no2)c1 (configuration not stated)	7	2	-1	-1	-10%	-13
CCOC(=O)COc1ccc(S(=O)(=O)Nc2ccc3c(c2)OCCO3)cc1	33*	2	-8	-5	-8%	-20
